{"source": "PubChem BioAssay (NCI)", "note": "About 83,000 compounds went through this panel and 20% of them were active in at least one assay; those are over-represented in the sample as a whole.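 Values shown are percent growth following 48 h exposure of cells in 96-well plates to a single concentration of compound; below 10 was considered active.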 Calls of active or inactive are those of the source."}
{"test_system": "MDA-MB-468 breast", "experiment": "NCI-60 one-dose screen, 48 h (100 = growth as untreated, 0 = no growth, -100 = all killed)", "settings": "10 µM unless noted"}
{"compound": "COc1cc(/C=N\\NC(=O)c2ccc3nc(-c4ccc(Br)cc4)[nH]c3c2)cc(OC)c1OC", "growth": "37.2% (inactive)"}
{"compound": "O=C1C(=O)c2ccccc2C(O)=C1CCCc1ccc(C2CCCCC2)cc1", "growth": "17.5% (inactive)"}
{"compound": "N#CC1=C(N)Oc2c(ccc3ccccc23)C1c1cccs1", "note": "(configuration not stated)", "growth": "26.5% (inactive)"}
{"compound": "O=C(O)c1ccc(-c2nn(-c3ccc(C(=O)O)cc3)cc2CNc2ccc(Br)cc2)cc1", "growth": "114% (inactive)"}
{"compound": "CCN(CC)C(Cl)=Nc1ccc(Cl)cc1", "growth": "103% (inactive)"}
{"compound": "COc1cccc(-c2nn(-c3ccccc3)cc2-c2ccnc(NCCCO)c2)c1", "growth": "23.8% (inactive)"}
{"compound": "COC(=O)[C@]12CC[C@@H](C)[C@H](C)[C@@H]1C1=CC[C@@H]3[C@@]4(C)C[C@@H](OC(C)=O)[C@H](O)[C@@](C)(CO)[C@@H]4[C@H](O)C[C@@]3(C)[C@]1(C)CC2", "growth": "-90.6% (active)"}
{"compound": "O=C(Cn1c(-c2ccccc2)nc2cc(Cl)c(Cl)cc21)N=Nc1c(O)[nH]c2ccc(Cl)cc12", "growth": "61.7% (inactive)"}
{"compound": "COc1ccc(-n2nc(C)c3c(Nc4ccc(NC(=O)Nc5cc(C(F)(F)F)ccc5F)cc4)ncnc32)cc1", "growth": "29.6% (inactive)"}
{"compound": "O=[N+]([O-])c1ccc2[nH]cc(-c3c4ccccc4cc4[nH]c5ccc([N+](=O)[O-])cc5c34)c2c1", "growth": "23.9% (inactive)"}
{"compound": "COc1cc2c(c(OC)c1OC)C(=O)CC(c1cccc(NC(=O)c3ccccc3Br)c1)O2", "note": "(configuration not stated)", "growth": "85.1% (inactive)"}
{"compound": "CNC(=O)c1cc(Oc2cccc3nc(NC(=O)Nc4cc(C(F)(F)F)cc(C(F)(F)F)c4)ccc23)ccn1", "growth": "32% (inactive)"}
